Experimental data reported in PubChem BioAssay (Tox21).
Results filed as inconclusive are left out. Unmarked numbers belong to inactive results. Calls of active or inactive are those of the source. Calls come from the whole dose curve.

Assay: p53 small molecule agonists, cell-based qHTS assay with rat liver microsomes: qHTS cell viability counter screen (AID 1963580); note: nearly all actives have a fitted effect of over 45% in size
Conditions: p53RE-bla HCT-116 + rat microsomes, ATP viability, 16 h; series mostly up to 66 µM; activity change, negative = cytotoxicity: at the top concentration
Source text: National Center for Advancing Translational Sciences [NCATS]
Division of Preclinical Innovation [DPI]
U.S. Environmental Protection Agency [EPA]
National Institutes of Environmental Health Sciences [NIEHS]
National Toxicology Program [NTP]
U.S. Food and Drug Administration [FDA]
p53, a tumor suppressor protein, is activated following cellular insult, including DNA damage and other cellular stresses. The activation of p53 regulates cell fate by inducing DNA repair, cell cycle arrest, apoptosis, or cellular senescence. The activation of p53, therefore, is a good indicator of DNA damage and other cellular stresses. The CellSensor p53RE-bla HCT-116 cell line contains a stably integrated beta-lactamase reporter gene under control of the p53 response elements. The activation of the reporter gene under culture conditions can be detected by fluorescence intensity. This cell line was used to screen the Tox21 10K compound library in the condition of presence of rat liver microsomes and to identify agonists that activate the p53 signaling pathway after in vitro metabolic activation (Ooka et al., Archive of Toxicology 96:1975-1987, 2022). The cytotoxicity of the Tox21 compound library against the p53 RE-bla HCT-116 cell line was tested in parallel by measuring the intra cellular ATP content in the same wells.
Tox21 Assay Protocol Summary:
The p53RE-bla cells were dispensed at 4,000cells/3ul/well in 1536-well black-clear bottom plates. After the assay plates were incubated at 37 C, 5% CO2 incubator for 5 hours, 23 nL of compounds dissolved in DMSO, positive controls or DMSO only was transferred to the assay plate. Following compound addition, 3 uL of rat liver microsomes (Molecular Toxicology, Boone, NC) at final concentration of 0.5 mg/mL and 1uL of B-Nicotinamide adenine dinucleotide 2'-phosphate (NADPH) at final concentration of 0.5 mg/mL were transferred to the assay plate. The plates were incubated at 37 C for 16 hours. 1 uL of LiveBLAzer detection mixture was added to each well and the plates were incubated at room temperature in the dark for 2 h. Fluorescence intensity at 460 and 530 nm emission and 405 nm excitation were measured by an Envision plate reader. For cell viability readout that measures cytotoxicity, 4 ul/well of CellTiter-Glo reagent was added into the assay plates using a Flying Reagent Dispenser. After 30 min incubation at room temperature, the luminescence intensity in the plates was measured using a ViewLux plate reader.
% is set by controls: 0 for no effect and ±100 for the full control effect; potency is the fitted concentration of half-maximal effect.

Row | SMILES | activity change, negative = cytotoxicity | Potency
1 | O=C(O)CNC(=O)c1ccc(CO)o1 | -1.75% | 
2 | CCOC(/C=C(\C)CCC=C(C)C)OCC | -7.73% | 
3 | CC(C)(Oc1ccc(CCNC(=O)c2ccc(Cl)cc2)cc1)C(=O)O |  | inactive
4 | CCCCCCCCc1ccc(Nc2ccc(CCCCCCCC)cc2)cc1 | -4.92% [at 30.3 µM] | 
5 | Cc1ccc(C)cc1 | -1.05% | 
6 | Cn1cnc2c(F)c(Nc3ccc(Br)cc3Cl)c(C(=O)NOCCO)cc21 | -10.6% [at 30.3 µM] | 
7 | NC(=O)CCCCC(N)=O | 3.68% | 
8 | C=C(C)C(=O)OCCC(F)(F)C(F)(F)C(F)(F)C(F)(F)C(F)(F)C(F)(F)F | -4.35% | 
9 | [O-][n+]1ccc(Cl)cc1 | -7.89% | 
10 | Nc1cccc2c1CN(C1CCC(=O)NC1=O)C2=O (stereo not given) | -8.78% [at 30.3 µM] | 
11 | COc1ccc(Cl)cc1C | -2.65% | 
12 | Cn1sccc1=O |  | 18.2 µM (active)
13 | CCOC(=O)OC(=O)OCC | -1.93% | 
14 | C=CC(=O)OCCCCCC | -18.3% | 
15 | COc1cc(S(N)(=O)=O)cc(C(=O)O)c1OC | 13.7% [at 30.3 µM] | 
16 | CC(=O)Nc1ncc([N+](=O)[O-])s1 | 9.23% [at 30.3 µM] | 
17 | CC(C)(O)C(=O)c1ccc(OCCO)cc1 | -1.13% | 
18 | CC(C)(C)CC(C)(C)c1ccc(Nc2ccc(C(C)(C)CC(C)(C)C)cc2)cc1 | -9.33% [at 5.99 µM] | 
19 | CO[C@@]1(NC(=O)C(C(=O)O)c2ccc(O)cc2)C(=O)N2C(C(=O)O)=C(CSc3nnnn3C)CO[C@@H]21 (stereo not given in full) | -3.96% [at 30.3 µM] | 
20 | Cc1ccc(C(C)(C)C)cc1 |  | inactive

Row | SMILES | activity change, negative = cytotoxicity | Potency
21 | N[C@@H](CSSC[C@H](N)C(=O)O)C(=O)O | -2.37% [at 0.249 µM] | 
22 | Cc1cccc2c1ccc1ccccc12 | 1.41% | 
23 | CC/C=C\CCOC(=O)CCCCC | -2.78% | 
24 | C=C1C[C@H]2[C@@H]3C=C(C)C4=CC(=O)CC[C@]4(C)[C@H]3CC[C@]2(C)[C@@]1(OC(C)=O)C(C)=O |  | inactive
25 | Cc1cc(C)cc(OCC2CNC(=O)O2)c1 (stereo not given) | 1.54% [at 30.3 µM] | 
26 | CCC(=O)O[C@H]1[C@H](O[C@@H]2[C@@H](C)[C@H](O[C@H]3C[C@@](C)(OC)[C@@H](O)[C@H](C)O3)[C@@H](C)C(=O)O[C@H](CC)[C@@](C)(O)[C@H](O)[C@@H](C)C(=O)[C@H](C)C[C@@]2(C)O)O[C@H](C)C[C@@H]1N(C)C | -4.9% [at 30.3 µM] | 
27 | CC(=O)CC/C=C(\C)CC/C=C(\C)CC/C=C(\C)CCC=C(C)C | 2.44% [at 30.3 µM] | 
28 | O=C1OC(=O)c2ccccc21 | 2.19% | 
29 | Cc1sccc1Br | -1.71% [at 30.3 µM] | 
30 | CCCCCCCCC1CCC(=O)O1 (stereo not given) | -3.93% | 
31 | CCCC(C)CO (stereo not given) | 0.926% | 
32 | Nc1ncnc2c1ncn2[C@@H]1O[C@H](COP(=O)(O)O)[C@@H](O)[C@H]1O | 6.17% [at 30.3 µM] | 
33 | CC[C@]12CCCN3CCc4c(n(c5ccccc45)[C@@](O)(C(=O)OC)C1)[C@@H]32 |  | inactive
34 | S=C(NC1CCCCC1)NC1CCCCC1 | -33% | 
35 | C(=C\c1ccccc1)/c1ccccc1 | 5.27% | 
36 | C1=CCC2CC=CC2C1 (stereo not given) | -1.02% | 
37 | CC(=O)O[C@@H]1CC2C3CCc4cc(OC(=O)c5ccccc5)ccc4C3CCC2(C)[C@H]1OC(C)=O (stereo not given in full) | -1.37% [at 30.3 µM] | 
38 | CCN(Cc1cccc(S(=O)(=O)O)c1)c1ccccc1 | -8.04% | 
39 | CO[Si](CCCCl)(OC)OC | -0.682% | 
40 | C/C(=C(\CCO)SS/C(CCO)=C(\C)N(C=O)Cc1cnc(C)nc1N)N(C=O)Cc1cnc(C)nc1N | 15.4% [at 30.3 µM] | 
